MKP-1 inh – blocks human MKP-1 phosphatase activity; P28562; recombinant MKP-1, OMFP hydrolysis fluorescence; inhibition, %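 (compounds tested at a single concentration somewhere between 10 and 100 µM)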; actives 0.15% (n = 65,000); AID 374;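 active = inhibition above about 50%, limit read from the data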;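 also: 0% = DMSO max control wells and 100% = wells with enzyme stopped by NaOH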
Target sequence (P28562 whole entry, looked up): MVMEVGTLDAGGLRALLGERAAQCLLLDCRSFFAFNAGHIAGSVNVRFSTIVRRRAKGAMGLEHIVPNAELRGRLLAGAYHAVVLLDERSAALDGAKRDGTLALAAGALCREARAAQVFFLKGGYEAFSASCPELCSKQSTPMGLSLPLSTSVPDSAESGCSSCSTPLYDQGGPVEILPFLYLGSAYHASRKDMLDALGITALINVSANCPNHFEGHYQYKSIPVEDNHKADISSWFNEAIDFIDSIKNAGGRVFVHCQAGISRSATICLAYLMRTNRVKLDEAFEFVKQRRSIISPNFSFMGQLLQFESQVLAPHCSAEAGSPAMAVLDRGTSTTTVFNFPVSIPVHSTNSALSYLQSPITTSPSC
Cdc25B inh – inhibitors of human Cdc25B phosphatase | P30305 | recombinant Cdc25B, OMFP fluorescence Ex485/Em525 | inhibition, %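 (compounds tested at 10 µM final in the well)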 | actives 0.1% (n = 65,000) | AID 368; in the data active = inhibition above about 50%
Hsp90 block – displaces geldanamycin probe from tumor Hsp90; P07900; NCI-N417 lysate Hsp90, Cy3B-geldanamycin FP displacement; inhibition, % at 30 µM; actives 0.35% (n = 64,000);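 active = inhibition above 50%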;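 also: 0% = tracer plus lysate wells and 100% = tracer alone without lysate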
Fluor 339 460 – intrinsic fluorescence of library compounds, ex339/em460 – biochemical, MLSMR library, data from DPM-DC assay, artefact control, profiling panel | fluorescence fold increase at 10 µM | actives 5.5% (n = 65,000) | compound autofluorescence, ex339/em460 nm, NADH buffer; hits give high values; 1 = no-compound wells, NADH background;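 active = at 10 µM, mean starting fluorescence two-fold or more over control wells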;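 also: signal is the first read of a kinetic run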
NADH coupling – inhibition of NAD/NADH coupling enzymes, library profiling; actives 0.02% (n = 65,000); coupled PK/LDH NADH assays, four targets; IC50, µM (top dose mostly 10 µM), for inactives: at the top dose inhibition;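 active = single-dose screening hits from any of four coupled enzyme assays that gave an IC50 when retested across doses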;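 also: the DPM-DC format reads NADH fluorescence rather than 340 nm absorbance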
Abs 340nm – absorbance at 340 nm; compound absorbance at 340 nm, fold over control; fold change at 10 µM; 65,000 tested, under 10 active;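 active = at 10 µM dose, initial 340 nm absorbance at least 2 fold that of control wells; inactive = change under 2 fold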;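 also: initial absorbance extrapolated from kinetic A340 decline of NADH oxidation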
Starred values were filed as active, the others as inactive; . = no result shown. Hits are enriched below; roughly 5.7% of the tested compounds scored in any of these assays.

SMILES	MKP-1 inh	Cdc25B inh	Hsp90 block	Fluor 339 460	NADH coupling	Abs 340nm
N#Cc1nc(-c2ccccc2F)oc1NCCc1ccccn1	5	-9	.	2.3*	4%	1.1
Cc1[nH]n2c(=O)c3c(nc2c1-c1ccccc1)CCCC3	-19	0	1	1.5	6%	1
CCN(CCCNC(=O)CN(C)S(=O)(=O)c1cccc2nsnc12)c1ccccc1	-2	-7	-4	1	9%	1.1
CC(C)(C)c1ccc(C(=O)Nc2cnccn2)cc1	6	-13	-3	1	13%	0.98
Cc1cccn2c(=O)c3cc(C(N)=S)c(=N)n(CCCOC(C)C)c3nc12	-8	18	-5	2*	2%	1
Cc1ccc(-n2nnnc2SCC(=O)N2c3ccccc3NC(=O)C2(C)C)cc1	11	6	-3	1.1	9%	1
CCOC(=O)NC1(NCc2ccccc2)Oc2ccccc2O1	9	1	51*	1.1	2%	1
CCCN1C(=O)c2ccccc2NC1c1ccc(OC)cc1O (configuration not stated)	-6	4	-1	5*	9%	1
O=C(CN1C(=O)CCC1=O)Nc1nc(-c2nc3ccccc3s2)cs1	4	0	-3	2.1*	4%	1.1
Cc1nc2sc(C(c3ccccc3)N3CCN(CCO)CC3)c(O)n2n1 (configuration not stated)	11	-10	-3	1.1	6%	1
COC(=O)c1ccc(S(=O)(=O)NCCSc2nnc3c4ccccc4n(C)c3n2)cc1	12	8	0	1.1	9%	1.1
Cc1cccc(S(=O)(=O)C(C#N)c2nc3ccccc3nc2N2CCOCC2)c1 (configuration not stated)	-3	4	-6	1.4	4%	1
CCOC(=O)C1CCN(S(=O)(=O)c2ccc3c4c(cccc24)C(=O)N3)CC1	8	-14	-2	2.1*	7%	1.1
CSCCC(NC(=O)COc1ccccc1)C(=O)N1CCN(c2ccccc2F)CC1 (configuration not stated)	10	-18	-3	1.1	4%	0.98
N#Cc1nc(COc2ccccc2)oc1NCCCn1ccnc1	-12	-1	1	1.1	2%	0.99
COc1ccc(S(=O)(=O)N2CCSC2c2ccc(N)cc2)cc1 (configuration not stated)	-7	-12	-5	1.1	5%	0.99
CCOc1cc(C2CC(=O)Nc3cc(C)c(C)cc32)ccc1O (configuration not stated)	-6	-3	1	1	7%	1
Cc1ccc2[nH]c(C(=O)O)c(-c3ccccc3)c2c1	2	10	1	1.9	11%	1
Cc1cc(N2CCOCC2)nc2ccc(NC(=O)CCC(=O)N3CCC(C)CC3)cc12	24	-10	2	4.8*	7%	1
O=C(CCS(=O)(=O)Cc1ccccc1)NCC1CCCO1 (configuration not stated)	21	-7	-4	1.1	5%	1
c1ccc2oc(-c3nn4c(Cn5cnc6ccccc65)nnc4s3)cc2c1	-9	3	3	2.2*	9%	1.1
O=C(Nc1ccc(N2CCN(C(=O)c3ccccc3)CC2)cc1)c1cc2ccccc2o1	4	-7	-2	2.4*	2%	1.1
Cn1c(=O)c2c(nc(NCc3ccco3)n2CC(O)COc2ccccc2)n(C)c1=O (configuration not stated)	-28	0	-5	1.1	9%	0.98
COC(=O)c1oc2nc(C)cc(C)c2c1N	-3	10	-1	3.9*	2%	1.1
COC(=O)c1[nH]c2ccc(C)cc2c1NC(=O)CN1CCCCC1C (configuration not stated)	0	0	-9	2.3*	11%	1.1
SMILES	MKP-1 inh	Cdc25B inh	Hsp90 block	Fluor 339 460	NADH coupling	Abs 340nm
CN(C)c1oc(-c2ccc(OCc3ccccc3)cc2)nc1C#N	0	-11	-8	3.9*	12%	1.1
CC1=C(C(=O)OCC2CCCO2)C(c2ccncc2)C2=C(CC(C)(C)CC2=O)N1 (configuration not stated)	-4	0	-3	2.1*	1%	1.1
O=c1[nH]c2cc3c(cc2cc1C(c1nnnn1C1CCCC1)N1CCSCC1)OCCO3 (configuration not stated)	27	0	-1	3.2*	17%	1
CCOc1ccc(S(=O)(=O)NCc2ccco2)c2ccccc12	-1	4	-3	1.1	1%	1
COc1ccc2c(C=Nc3c(C)n(C)n(-c4ccccc4)c3=O)c(O)n(Cc3ccco3)c(=O)c2c1	13	-12	-2	1.3	3%	1
O=C(Nc1cnn(C23CC4CC(CC(C4)C2)C3)c1)c1cnn2c(C(F)(F)F)cc(-c3ccco3)nc12	25	-5	1	1.1	4%	1
COc1ccc(N2CCN(CCCNS(=O)(=O)c3c(C)noc3/C=C/N(C)C)CC2)cc1	-1	-14	3	0.94	5%	1.1
CCCn1nc(-c2ccccc2)c2nc3ccccc3nc21	3	-1	-3	2.4*	4%	1.1
Nc1ncnc2c1ncn2[C@@H]1O[C@H](COP(=O)(O)OP(=O)(O)OP(=O)(O)OP(=O)(O)OC[C@@H]2O[C@H](n3cnc4c(N)ncnc43)C(O)[C@@H]2O)[C@H](O)C1O (some centres not stated)	.	.	11	.	.	.
Clc1c(-c2nnc3n2CCCCC3)sc2ccccc12	21	-8	1	1.1	5%	1
CN1c2ccccc2-c2nc3ccccc3n2C1c1ccccn1 (configuration not stated)	-3	-6	.	2.2*	4%	1.1
CCCCCCCCCCCCCCCCCCNC(=O)OCC(COP(=O)([O-])OCC[n+]1ccsc1)OC (configuration not stated)	.	.	2	.	.	.
Cc1ccc(CNc2oc(-c3ccco3)nc2C#N)cc1	8	-1	-3	2.1*	5%	1
CCOc1ccc(NS(=O)(=O)c2cc(Cl)ccc2OC)cc1	5	2	-1	1	3%	1
CNC(=O)[C@H]1O[C@@H](n2cnc3c(NCc4cccc(I)c4)ncnc32)C(O)[C@H]1O (some centres not stated)	.	.	-3	.	.	.
O=C(c1cc2nc(-c3ccco3)cc(C(F)(F)F)n2n1)N1CCc2ccccc2C1	19	-8	-6	2.2*	20%	1.1
COc1ccc(-c2cn3ccccc3n2)cc1OC	-14	5	-2	4*	10%	1
Cn1c(=O)c2nc(NCc3ccccc3)cnc2n(C)c1=O	8	-18	-4	3.9*	13%	0.99
Cc1cc2c(cc(C(=O)NCc3cccnc3)n2Cc2ccc(Cl)cc2)o1	21	-1	-11	1.1	3%	1
Cn1c(=O)n(C)c2cc(/C=N/n3cnnc3)ccc21	12	3	-4	2.8*	10%	1.2
CC(=O)c1cccc(NC(=O)c2cc3nc(C)cc(C)n3n2)c1	10	-7	-3	2.5*	10%	1
Cc1ccc2[nH]c(=O)c(-c3noc(-c4ccncc4)n3)cc2c1	-2	-8	-1	1.2	3%	1
